An excerpt weighted towards active compounds, which were near 6.5% of everything screened.
HCMV inh: blocks human cytomegalovirus replication. activity change, negative = inhibition, % at 57.5 µM. HFF cells, HCMV-luciferase reporter, 72 h; hits give low values. 4.5% of 410,000 active; in the data active means activity change below about -60%; inconclusive means no clear call, values can overlap the other calls; inactive means above about -39%
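Human foreskin fibroblasts infected with luciferase-reporter HCMV at MOI 1 PFU/cell, compounds at two doses. Luciferase measured 72 h post infection; normalized to buffer-only basal and Salinomycin (10uM) controls.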
MARV entry inh: Marburg virus entry inhibition | Marburg virus pseudotyped entry inhibition, cell reporter | Potency, µM (series often up to 37.8 µM), without a hit: at the highest dose activity change, negative = inhibition, hits mostly inhibitors | AID 540276 | 1.8% of 300,000 active; calls by dose curve; tested in HEK293 cells; further: potency means the concentration at half of the fitted maximal effect
Vaccinia Venus: vaccinia inhibition (Venus reporter); Vaccinia virus Venus reporter expression, fluorescence; Potency, µM (titrated, usually from 36.5 µM), for the others: top-dose activity change, negative = inhibition, actives largely listed as inhibitors; 0.46% of 330,000 active; AID 720580; calls by dose curve; tested in A549 cells; further: potency means the concentration at half of the fitted maximal effect; nearly all actives have a fitted effect of over 30% in size
Vaccinia mCherry: vaccinia inhibition (mCherry reporter); Vaccinia virus mCherry reporter infection, fluorescence; 0.63% of 310,000 active; Potency, µM (doses to about 36.5 µM), for inactives: top-dose activity change, negative = inhibition, usual class: inhibitors; calls by dose curve; tested in A549 cells; further: potency means the concentration at half of the fitted maximal effect; nearly all actives have a fitted effect of over 35% in size
FMDV inh: antivirals against foot and mouth disease virus | FMDV antiviral cell-based qHTS | Potency, µM (series often up to 57.9 µM), for inactives: top-dose activity change, negative = inhibition, usual class: inhibitors | 1.2% of 410,000 active; calls by dose curve; tested in HEK293T cells; further: read-out not given here; potency means the concentration at half of the fitted maximal effect; nearly all actives have a fitted effect of over 45% in size
Lassa entry inh: Lassa virus entry inhibition; 1.2% of 300,000 active; Lassa virus pseudotype entry inhibition, cell reporter; AID 540256; Potency, µM (highest dose often 37.9 µM), for inactives: top-dose activity change, negative = inhibition, actives largely listed as inhibitors; calls by dose curve; tested in HEK293 cells; further: potency means the concentration at half of the fitted maximal effect; nearly all actives have a fitted effect of over 50% in size
Numbers without * were called inactive; [ ] = remark or other dose. On the % scale 0 is the no-effect control and ±100 the full control effect.

Screening COc1cccc(NC(=O)c2cnc(SCC(=O)N3CCOCC3)n(C)c2=O)c1 returned HCMV inh 17, Vaccinia Venus -10%, Vaccinia mCherry -9%, FMDV inh 22µM* and Lassa entry inh 8%[46.1 µM].
For COc1ccc(OC)c(NC(=O)c2ccc3c(c2)C(=O)N(CC2CCCO2)C3=O)c1 (centres undefined) the results were HCMV inh -66*, MARV entry inh 2%[46.1 µM], Vaccinia Venus 1%, Vaccinia mCherry inactive, FMDV inh -9% and Lassa entry inh -27%[46.1 µM].
Screening CCOc1ccc(NC(=O)CCS(=O)(=O)c2ccc3nc(C)sc3c2)cc1 returned HCMV inh 7, Vaccinia Venus -6%, Vaccinia mCherry -21%, FMDV inh -9% and Lassa entry inh 9%[46.1 µM].
`COc1ccc(/C=C/C(=O)Nc2ccc3nc4n(c(=O)c3c2)CCCC4)cc1OC` gave HCMV inh -34 and FMDV inh -6%.
For CCCNC(=O)c1ccccc1NC(=O)c1nsc2ccccc12 the results were HCMV inh 37, Vaccinia Venus -6%, Vaccinia mCherry inactive, FMDV inh 0% and Lassa entry inh 15%[46.1 µM].
Screening CCOC(=O)CSC1=C(C#N)C(=O)NC(c2ccc(OC)c(OC)c2)S1 (centres undefined) returned HCMV inh 7, MARV entry inh 12%, Vaccinia Venus -13%, Vaccinia mCherry -17%, FMDV inh 28µM* and Lassa entry inh 3%.
Cc1ccc(C(=O)Nc2ncc(C)s2)o1 was read as HCMV inh 27, MARV entry inh 5%, FMDV inh 31% and Lassa entry inh inconclusive.
For N#C/C(=N\Nc1ccc(Cl)cc1)C(=O)c1ccsc1 the results were HCMV inh -64*, MARV entry inh inconclusive, Vaccinia Venus inconclusive, Vaccinia mCherry inconclusive, FMDV inh 1% and Lassa entry inh inconclusive.
CCCCn1c(=N)n(CCOc2ccc(C)cc2)c2ccccc21 was read as HCMV inh -37, MARV entry inh inconclusive, Vaccinia Venus inconclusive, Vaccinia mCherry 14µM*, FMDV inh inconclusive and Lassa entry inh inconclusive.
`N#C/C(=C\c1cccnc1)C(=O)Nc1cccc2ccccc12` gave HCMV inh 135, MARV entry inh inconclusive, Vaccinia Venus -9%, Vaccinia mCherry -8%, FMDV inh 25µM* and Lassa entry inh 12%.
Screening CC(C)NC(=S)NC(=O)c1ccc(-c2ccccc2)cc1 returned HCMV inh -81*, MARV entry inh inconclusive, Vaccinia Venus -16%, Vaccinia mCherry -24%, FMDV inh -25% and Lassa entry inh -3%.
Screening NC(=O)c1nsc(C(=O)N(c2ccccc2)C(C(=O)NCC2CCCO2)c2cccs2)c1N (centres undefined) returned HCMV inh -19, MARV entry inh inconclusive, FMDV inh -20% and Lassa entry inh inconclusive.
For Cc1cc(C)cc(Oc2c(C(F)(F)F)oc3c(CN4CCCC(C)C4)c(O)ccc3c2=O)c1 (centres undefined) the results were HCMV inh 19, MARV entry inh -5%[46.1 µM], Vaccinia Venus 0%, Vaccinia mCherry -5%, FMDV inh 1% and Lassa entry inh 1%[46.1 µM].
`COc1ccc(CN(CCC#N)CCC2(c3ccccc3)CC(C)N(C)CC2C)cc1OC` (centres undefined) gave HCMV inh -18, MARV entry inh 13µM*, Vaccinia Venus -7%[7.34 µM], Vaccinia mCherry -4%[7.34 µM], FMDV inh -7% and Lassa entry inh -15%.
N#Cc1cc2c(nc1SCC(=O)Nc1ccc(OC(F)(F)F)cc1)C1CCN2CC1 was read as HCMV inh -72*, Vaccinia Venus -18%, Vaccinia mCherry -27%, FMDV inh -42% and Lassa entry inh -29%[46.1 µM].
`COc1ccc(-c2csc(-c3ccc(O)cc3)n2)cc1` gave HCMV inh -24, Vaccinia Venus inconclusive, Vaccinia mCherry 3.5µM* and FMDV inh 20%.
Screening OC(CC#CCN1CCCC1)(c1ccccc1)c1ccccc1 returned HCMV inh 14, MARV entry inh 10µM*, Vaccinia Venus -15%, Vaccinia mCherry -14%, FMDV inh -10% and Lassa entry inh -28%.
`O=C(Cc1ccccc1)CC(CC(=O)c1ccccc1)c1ccccc1` (centres undefined) gave HCMV inh -35, Vaccinia Venus -15%, Vaccinia mCherry -6% and FMDV inh -1%.
CC(=O)C(C(=O)Nc1c(C)cccc1C)N(C(=O)Cc1ccc([N+](=O)[O-])cc1)c1ccccc1 (centres undefined) was read as HCMV inh 3.
`COc1ccc(/C=N/NC(=O)c2ccccc2Cl)cc1CSc1nc2ccccc2s1` gave HCMV inh inconclusive, MARV entry inh inconclusive, FMDV inh 9% and Lassa entry inh 13µM*.
Screening CC(C)(C)S(=O)(=O)N1C[C@@H]2C(=C(CCO)C[C@@H]3C(=O)N(c4ccccc4)C(=O)[C@@H]32)[C@H]1CCO returned HCMV inh 9.

Bioassay records from PubChem.
